# Test results published in PubChem BioAssay AID2075 (NMMLSC, 2009).
# Activity calls are given as the source filed them. The rule behind the calls is not given here.
# Biological target: Apoptosis regulator Bcl-2 (Homo sapiens) (UniProt P10415)
# Assay: inhibitors of Bim-Bcl-2 binding, confirmation, biochemical, dose response, multiplexed HTS hits (AID 2075)
# Details: bead-based flow cytometry, Bim peptide-Bcl-2 binding; series mostly up to 100 µM
# Sequence of Apoptosis regulator Bcl-2 (Homo sapiens) (P10415 whole entry, looked up): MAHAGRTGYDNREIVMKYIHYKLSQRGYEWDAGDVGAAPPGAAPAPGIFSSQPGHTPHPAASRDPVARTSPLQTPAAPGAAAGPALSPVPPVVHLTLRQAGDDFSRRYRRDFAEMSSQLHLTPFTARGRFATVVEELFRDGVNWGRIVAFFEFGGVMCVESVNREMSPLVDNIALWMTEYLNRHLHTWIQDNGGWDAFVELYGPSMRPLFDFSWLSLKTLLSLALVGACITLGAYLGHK
compound,measurement,value
O=C1NC(=O)C(=Cc2ccc(-c3cc(Cl)ccc3[N+](=O)[O-])o2)C(=O)N1,outcome,inactive
